# Screening data (PubChem)
# STK33 kin inh – inhibitors of human STK33 kinase. AID 2322. Q9BYT3. inhibition, % at 12.5 µM. ADP-Glo luminescence, MBP substrate. 0.44% of 27,000 active; in the data active = inhibition above about 20%; inconclusive = no clear call, values can overlap the other calls
# Target sequence (Q9BYT3 whole entry, looked up): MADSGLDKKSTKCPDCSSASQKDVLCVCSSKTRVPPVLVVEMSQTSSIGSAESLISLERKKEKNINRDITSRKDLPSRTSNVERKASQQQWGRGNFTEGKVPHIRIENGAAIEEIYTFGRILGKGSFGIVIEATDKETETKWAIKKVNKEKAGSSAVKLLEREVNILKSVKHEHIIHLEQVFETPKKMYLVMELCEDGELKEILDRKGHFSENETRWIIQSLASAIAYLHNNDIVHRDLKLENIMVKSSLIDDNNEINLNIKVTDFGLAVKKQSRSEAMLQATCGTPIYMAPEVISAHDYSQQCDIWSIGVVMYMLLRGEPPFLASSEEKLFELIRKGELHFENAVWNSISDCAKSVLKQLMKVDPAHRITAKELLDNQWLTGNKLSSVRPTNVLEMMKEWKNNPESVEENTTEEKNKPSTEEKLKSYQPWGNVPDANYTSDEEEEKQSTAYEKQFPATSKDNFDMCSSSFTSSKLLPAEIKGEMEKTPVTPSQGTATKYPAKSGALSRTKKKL
# mut p53 react – mutant p53 pathway reactivation | SW480 PUMA-promoter luciferase | activation, % at 9.98 µM | 1.5% of 28,000 active | AID 624151; in the data active = activation above about 52%; inconclusive = no clear call, values can overlap the other calls
# MITF inh – inhibitors of MITF; AID 2240; TRPM1 promoter luciferase, luminescence, 24 h; 0.28% of 37,000 active; inhibition, % (concentration not given with the values); in the data active = inhibition above about 85%; inconclusive = no clear call, values can overlap the other calls; inactive = below about 68%;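 note: human melanocyte line stably carrying TRPM1 promoter luciferase reporter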
# NOMO-1 viab – STK33 inhibitor candidate reducing NOMO-1 cell viability. NOMO-1 AML viability, CellTiter-Glo luminescence, 72 h. inhibition, % (no concentration beside the values). 7.5% of 37,000 active. AID 2330; in the data active = inhibition above about 80%; inconclusive = no clear call, values can overlap the other calls
# * hit, by the source's call; ? = inconclusive; / = no result given; ! = not confirmed by another sample. Many of the other results were omitted from the sample, so hits are more common in it than they were.
SMILES,STK33 kin inh,mut p53 react,MITF inh,NOMO-1 viab
COC(=O)c1ccc(NC(=O)CSc2nnnn2-c2ccccc2OC)cc1,5,10,20,-14
O=c1c(O)c(-c2ccc(O)cc2)oc2cc(O)cc(O)c12,33*,/,-185,32
COc1ccc(CN(C)C[C@@H]2Oc3c(NC(=O)Nc4ccc(F)cc4)cccc3C(=O)N([C@@H](C)CO)C[C@@H]2C)cc1,/,/,22,31
CC1OC(OC2C(C(=O)O)OC(O[C@H]3CC[C@@]4(C)C(CC[C@]5(C)C4CC=C4C6CC(C)(C)CC[C@]6(C(=O)OC6OC(CO)C(O)C(O)C6O)CC[C@]45C)C3(C)C)C(O)C2O)C(OC2OCC(O)C(O)C2O)C(O)C1O (some centres not stated),-1,/,-71,1
C[C@@H]1CCCCO[C@H](CN(C)Cc2ccc(C(=O)Nc3ccccc3N)cc2)[C@@H](C)CN([C@H](C)CO)C(=O)c2cc(NS(=O)(=O)c3ccc(F)cc3)ccc2O1,/,/,-9,128*
COc1ccc(NC(=O)CN(C)S(=O)(=O)c2ccc(Br)cc2)c([N+](=O)[O-])c1,-2,0,9,-31
CC1=C(C(=O)OCc2ccccc2)C(c2ccoc2)C(C#N)=C(N)S1 (configuration not stated),/,/,-3,58
C[C@@H]1CN([C@@H](C)CO)C(=O)Cc2cc(NC(=O)Cc3cn(C)c4ccccc34)ccc2O[C@@H]1CN(C)Cc1ccc(Oc2ccccc2)cc1,-1,/,16,115*
CC(C)(C)NC(=O)c1cccc(NC(=O)COc2ccc3ccccc3c2)c1,9,2,58,38
CN1CCN(CCCN2c3ccccc3Sc3ccc(C(F)(F)F)cc32)CC1,2,-14,5,112*!
COc1cc2c(cc1OC)C(=O)CC(C)(C)O2,/,/,4,0
C[C@@H]1CN([C@H](C)CO)C(=O)c2cccc(NC(=O)c3cnccn3)c2O[C@H]1CN(C)Cc1ccc(Oc2ccccc2)cc1,/,/,0,26
Cc1c(C=Nc2ccc(C(C)C)cc2)sc2ccccc12,/,9,/,/
COC(=O)c1c(NC(=O)c2ccc(NS(C)(=O)=O)cc2)sc2c1CCCC2,0,-6,-7,27
C[C@@H]1O[C@@H](O[C@@H]2[C@@H](O)[C@H](OC(=O)[C@]34CCC(C)(C)CC3C3=CCC5[C@@]6(C)CC[C@H](OC7OC(CO)C(OC8OCC(O)C(O)C8O)C(O)C7O)C(C)(C)C6CC[C@@]5(C)[C@]3(C)CC4O)O[C@H]2CO)[C@H](O)[C@H](O)[C@H]1O[C@H]1OC[C@](O)(CO)[C@H]1O (some centres not stated),1,-7,14,95*
O=C(CSc1nc2ncccc2[nH]1)Nc1ccccc1Cl,5,14,-12,62
C[C@@H]1CN([C@H](C)CO)C(=O)c2cc(NS(=O)(=O)c3ccc(Cl)cc3)ccc2O[C@H]1CN(C)Cc1ccc(Cl)c(Cl)c1,1,/,-13,19
COc1ccc(C(=O)c2oc3ccccc3c2NC(=O)COc2ccc(F)cc2)cc1,0,20,36,19
C[C@H](CO)N1C[C@H](C)[C@H](CN(C)CC2CCCCC2)Oc2ccc(NC(=O)Nc3ccc(C(F)(F)F)cc3)cc2C1=O,/,/,0,116*
COc1cccc(C(=O)/C=c2\[nH]c(=O)/c(=C\c3cccs3)s2)c1,5,/,-27,104*
Cc1cc(=O)oc2cc(NC(=S)NCc3cccnc3)ccc12,-2,75*,-61,65
C[C@@H]1CN([C@@H](C)CO)C(=O)Cc2cc(NC(=O)CCC(F)(F)F)ccc2O[C@@H]1CN(C)Cc1ccc(C(=O)Nc2ccccc2N)cc1,/,/,5,91*
Cc1nc2ccc(F)cc2c2c1CCN2c1ccc(Cl)cc1,/,/,44,107*
CC1=CC2OC3[C@H](O)C[C@](C)([C@@]2(CO)CC1=O)[C@]31CO1 (some centres not stated),-2,/,47,119*
Cc1ccc2c(C)c(C(=O)Nc3sc4c(c3C(=O)NCc3ccco3)CCC4)oc2c1,-1,8,0,103*
SMILES,STK33 kin inh,mut p53 react,MITF inh,NOMO-1 viab
C[C@@H]1CN([C@H](C)CO)C(=O)c2cccc(NC(=O)c3ccc(-c4nccs4)cc3)c2O[C@H]1CN(C)Cc1ccc(-c2ccccc2)cc1,/,/,8,24
COc1ccc(NC(=O)Nc2ccc3c(c2)CC(=O)N([C@H](C)CO)C[C@H](C)[C@H](CN(C)Cc2ccc(-c4ccccc4)cc2)O3)cc1,4,/,-1,59
C[C@H](CO)N1C[C@H](C)[C@H](CN(C)Cc2ccc(C(=O)Nc3ccccc3N)cc2)Oc2ccc(NC(=O)Nc3ccc(C(F)(F)F)cc3)cc2CC1=O,/,/,17,140*
S=C1NN(c2ccccc2)C2=C(CCC2)S1,/,-7,/,/
CC(=O)OCCSc1nc(N(C)C)nc(N(C)C)n1,-4,3,2,12
C[C@@H]1CN([C@H](C)CO)C(=O)c2cc(NS(=O)(=O)c3ccc(F)cc3)ccc2O[C@H]1CN(C)Cc1ccc2c(c1)OCO2,/,/,-15,-6
CCC(C)C(OC1OC(C)C(O)C(O)C1O)C(C)C(=O)C(C)/C=C(\C)CC(C)C(O)C(C)C(=O)O (configuration not stated),-4,-3,/,/
C[C@@H]1CN([C@H](C)CO)C(=O)c2cccc(NC(=O)Nc3ccc(C(F)(F)F)cc3)c2O[C@@H]1CN(C)C(=O)Nc1ccc2c(c1)OCO2,/,-15,10,112*
O=C(/C=C/c1ccc(O)cc1)NCCc1ccc(O)cc1,3,-8,-13,36
CCn1c2ccccc2c2cc(CNCCc3ccc(Cl)cc3)ccc21,/,/,31,113*
CC(C)(C)c1ccc(C(=O)NCCNc2ccccc2[N+](=O)[O-])cc1,-5,114*,-67,33
N#Cc1nc(-c2ccccc2Cl)oc1NCCCN1CCOCC1,-4,32,-22,26
Cc1ccccc1OC(C)c1nc(-c2ccccn2)no1 (configuration not stated),-1,116*,-82,15
COC(=O)c1ccc(C)c(NC(=O)CN(c2cc(Cl)c(Cl)cc2Cl)S(C)(=O)=O)c1,2,0,0,96*
CCn1cc(C(C)NC(=S)Nc2cccc([N+](=O)[O-])c2)c(C)n1 (configuration not stated),-1,-2,-9,2
C[C@@H]1CN([C@@H](C)CO)C(=O)c2cc(NS(=O)(=O)c3ccc(F)cc3)ccc2O[C@H]1CN(C)Cc1ccc(Cl)c(Cl)c1,/,/,24,?
C=C1[C@@H]2CC[C@H]3[C@@]4(C)C(C[C@H](OC(=O)[C@]5(C)O[C@@H]5C)[C@]3(C2)[C@@H]1OC(C)=O)[C@](C)(C(=O)OC)CC[C@H]4OC(C)=O (some centres not stated),-4,14,-20,88*
C[C@H](CO)N1C[C@H](C)[C@H](CN(C)Cc2ccc(-c3ccccc3)cc2)Oc2ccc(NC(=O)NC3CCCCC3)cc2CC1=O,-1,/,12,87*
C[C@H]1CN([C@@H](C)CO)C(=O)c2cccc(NC(=O)c3ccc(-c4nccs4)cc3)c2O[C@H]1CN(C)Cc1ccc(C(F)(F)F)cc1,/,/,3,72
CCCCCCCC/C=C\CCCCCCCc1cccc(O)c1C(=O)O,-16,11,11,35
CCc1cc2c(=O)n(-c3ccccc3)c(SCC(=O)Nc3ccc([N+](=O)[O-])cc3)nc2s1,1,-13,5,32
Cc1ccc2nc(-c3cccc(Br)c3)cc(C(=O)NCc3cccnc3)c2c1,-2,58*,5,66
Cc1c(CO)c2ccccc2n1Cc1ccccc1C#N,4,-54,14,121*
Cc1ccc(S(=O)(=O)Nc2ccc3c(c2)C(=O)N([C@@H](C)CO)C[C@H](C)[C@@H](CN(C)Cc2ccc(-c4ccccc4)cc2)O3)cc1,/,/,3,59
COc1ccc(NC(=O)Cc2coc3c(C)c(C)ccc23)c(OC)c1,0,12,2,28
C[C@@H]1CN([C@H](C)CO)C(=O)Cc2cc(NC(=O)Nc3ccc(C(F)(F)F)cc3)ccc2O[C@H]1CN(C)S(=O)(=O)c1ccc(Cl)cc1,3,/,68,117*
